Potency and affinity values are given separately.
assay: M. tuberculosis growth inhibition, dose response, 7H9 media, purified and synthesized compounds, set 5 (AID 504903); format: functional; call rule not given here

SMILES | IC90
CCCc1cc(C(N)=S)ccn1 | > 100 µM (active)
Cc1[nH]c2ccccc2c1C(=O)COC(=O)c1ccc([N+](=O)[O-])s1 | > 50.5 µM (active)
O=C(CSc1ccccn1)NC1CCCCC1 | > 100 µM (active)
CNC(=O)CSc1nc2ccccc2c(=O)[nH]1 | > 100 µM (active)
